Measurements as given in PubChem BioAssay AID1347043 (National Center for Advancing Translational Sciences (NCATS), 2019).
The campaign covered roughly 76,000 compounds. About 1,900 (2.5%) were called active. Not shown: some 5% with an inconclusive outcome. This excerpt belongs to a sample that is enriched for actives. Values without a mark were called inactive. Calls follow the shape of the dose curve; as a rule, active = well fitted inhibition curve with a large enough effect; inconclusive = small, poorly fitted or top-dose-only effect; inactive = flat fitted curve, though single readings scatter.

biological target: Luciferin 4-monooxygenase (Photinus pyralis) (UniProt P08659); assay: Firefly luciferase inhibition profiling of diverse chemical library using quantitative high-throughput screening; also: nearly all actives have a fitted effect of over 65% in size; conditions: purified P. pyralis luciferase, luminescence, biochemical; series mostly up to 115 µM; activity change, negative = inhibition: at the top concentration
Text: Firefly (Photinus pyralis) luciferase is one of the most commonly used transcriptional reporters for a number of reasons. It is considered one of the more dynamically responsive reporters - that is, responsive to changes in reporter transcription - as it requires no post-translational modifications and is enzymatically active directly after protein synthesis (Wood, 1998). Additionally, the half-life of the luciferase protein is short relative to other reporter-gene products (Wood, 1995). Whereas reporters with long half-lives potentially allow for increased signal due to accumulation of reporter-gene product, once accumulated in the cell, dynamic changes in reporter-gene expression may be difficult to detect(Fan and Wood, 2007; Almond et al., 2004). It has been shown that wild-type P. pyralis luciferase has a half-life of approximately four hours in mammalian cells (Thompson et al., 1991). Firefly luciferase reporter-gene assays are also generally considered one of the most sensitive assay types (Wood, 1995; Wood, 1998). Although light produced in a bioluminescence reaction is of lower intensity than that produced during fluorescence emission, this is offset by little to no background light inherent to luminescent assays. Thus the luciferase reporter can be expressed at much lower levels than fluorescent proteins while still providing robust signal. However, it was initially observed, in 1991, by Thompson et al., that compounds that resemble the substrates of firefly luciferase (FLuc) can act as competitive inhibitors of the enzyme, and that these compounds, upon interaction with luciferase in the cell, can actually stabilize the protein and increase its half-life. Accumulated intracellular FLuc protein can be measured as an increase in luminescence signal, upon addition of detection reagents (which contain high concentrations of FLuc substrates) commonly used in high-throughput screening. In cell-based reporter gene assays that use FLuc as the reporter gene to quantitate the potential influence of a given compound against the target biology, this apparent increase in luminescence can mistakenly be interpreted as identification of a compound that is active against the target of interest. FLuc inhibitory compounds that stabilize the FLuc protein will give an identical read-out, making it difficult to distinguish compounds that are active against the target from those active against FLuc. In summary, the results generated here constitutes a valuable resource for the scientific community and provides insight on identifying compounds with inhibitory activity for the commonly-used reporter, firefly luciferase. References: -Almond, B., Zdanovsky, A., Zdanovskaia, M., Ma, D., Stecha, P., Paguio, A., Garvin, D., and Wood, K. (2004). Introducing the Rapid Response Reporter Vectors. Promega Notes 87, 18-22. -Fan, F., and Wood, K.V. (2007). Bioluminescent assays for high-throughput screening. Assay Drug Dev Technol 5, 127-136. -Thompson, J.F., Hayes, L.S., and Lloyd, D.B. (1991). Modulation of firefly luciferase stability and impact on studies of gene regulation. Gene 103, 171-177. -Wood, K.V. (1998). The chemistry of bioluminescent reporter assays. Promega Notes 65, 14-20. -Wood, K.V. (1995). Marker proteins for gene expression. Curr Opin Biotechnol 6, 50-58.
Reagents: 50mM Tris acetate, pH 7.5; 10mM Mg acetate; 10uM D-luciferin (Sigma #L9504); 10uM ATP; 0.01% Tween-20; 0.05% BSA; 10nM P. pyralis luciferase (Sigma #L9506) Control compounds used were two known firefly luciferase inhibitors (compounds (2) and (5) in Auld et al., 2010), and DMSO. Assay Summary: Three microliters containing firefly luciferase substrates in buffer (final concentrations: 50mM Tris acetate, pH 7.5, 10mM Mg acetate, 0.01% Tween-20, 0.05% BSA, 10uM D-luciferin, and 10uM ATP) are dispensed into each well of a Greiner white, solid-bottom 1536-well format plate using a flying reagent dispenser (FRD). […]
% is scaled to controls: 0 for no effect and ±100 for the full control effect.

Chain of Luciferin 4-monooxygenase (Photinus pyralis) (P08659 whole entry, looked up): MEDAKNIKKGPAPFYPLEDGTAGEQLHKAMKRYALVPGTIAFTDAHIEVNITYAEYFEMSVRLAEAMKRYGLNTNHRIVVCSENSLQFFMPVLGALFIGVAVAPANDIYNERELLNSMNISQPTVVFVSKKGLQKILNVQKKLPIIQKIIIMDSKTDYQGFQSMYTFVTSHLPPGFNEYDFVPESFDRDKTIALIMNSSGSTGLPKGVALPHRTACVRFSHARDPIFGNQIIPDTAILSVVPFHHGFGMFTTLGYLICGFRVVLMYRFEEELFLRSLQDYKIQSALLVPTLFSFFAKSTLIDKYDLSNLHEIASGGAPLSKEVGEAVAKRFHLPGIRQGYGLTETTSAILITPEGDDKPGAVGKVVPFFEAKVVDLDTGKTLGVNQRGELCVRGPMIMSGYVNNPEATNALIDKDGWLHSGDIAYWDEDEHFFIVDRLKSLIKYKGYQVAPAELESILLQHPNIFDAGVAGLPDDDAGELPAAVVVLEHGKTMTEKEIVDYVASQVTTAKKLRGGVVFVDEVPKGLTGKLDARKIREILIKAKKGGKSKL

Compound	activity change, negative = inhibition	Potency
O=C(c1ccccc1C1CCNC1)N1CCC(Nc2ncccn2)CC1 (configuration not stated)	3.36%	
O=C(c1ccc2c(c1)OCO2)N1CCCC2(CN[S+](=O)([O-])c3ccccc3N2)C1 (configuration not stated)	-5.81%	
COc1ccc(CCNC(=O)c2noc(-c3ccc(C)cc3)n2)cc1OC	-16.8%	
Cn1cccc1C(=O)N1CCCC(c2nc(-c3ccccc3)no2)CCNC(=O)CC1 (configuration not stated)	2.73%	
CCCNC(=O)C(NC(=O)c1cccc(OC)c1)C1CCN(C(=O)c2ccccc2F)CC1 (configuration not stated)	-8.93%	
Cc1ccccc1CNC(=O)c1ccc2c(c1)N(C)C1CCCCN1C2=O (configuration not stated)	-12.7%	
CCNC(=O)O[C@@H]1CO[C@H]2[C@@H]1OC[C@@H]2NC(=S)Nc1cccc2ccccc12	-20% [at 172 µM]	
COc1cccc(-c2ccc(F)c(C(N)=O)c2)c1OC	-15.8%	
N#Cc1ccc(CN2CCc3nc(C(=O)N4CCOCC4)oc3CC2)cc1	2.1% [at 172 µM]	
c1ccc(CNC[C@H]2Cn3cc(-c4ccccc4)nc3CO2)cc1		63.1 µM (active)
CC(C)Oc1cccc(-c2nc(C(=O)NCc3ccc(F)cc3)cs2)c1	-8.88%	
CNc1nc(C(=O)NCc2ccc3[nH]c(-c4ccc(F)cc4)c(C)c3c2)cs1		12.6 µM (active)
CN1C(=O)CO[C@H]2CN(C(=O)c3ccccc3)C[C@H]21	0.13% [at 230 µM]	
Cc1ccccc1CN1CCOc2cc([S+](=O)([O-])N(C)C)ccc2C1	-3.29% [at 172 µM]	
COc1ccc(CN2CCc3nn(CC4CC4)c(=O)n3CC2)cc1	-11%	
COCCc1noc(CC2CCOC3(CCN(C(=O)Nc4ccc5c(c4)OCCO5)CC3)C2)n1 (configuration not stated)		35.5 µM (active)
CCOc1ccc(NC(=O)c2ccc3c(c2)N(C)C2CCCN2C3=O)cc1 (configuration not stated)		44.7 µM (active)
Cc1ccc(-c2cn3c(n2)CO[C@@H](CNS(=O)(=O)c2cccs2)C3)cc1	-16.3% [at 172 µM]	
CN(C)Cc1nnc(C2CCCN(C(=O)C3(N)CCNCC3)C2)n1C (configuration not stated)	-2.13%	
Cc1nn(Cc2ccccc2)c(C)c1[C@@H]1C=C[C@@H](NC(=O)NC2CCCCC2)C1	12.5% [at 172 µM]	
Cc1ccc(-c2nc(CNS(=O)(=O)C3CC3)[nH]c2-c2ccccn2)cc1	-3.9%	
CC#CC(=O)N1CCCC(C(=O)Nc2cccc(-c3cccc(C)c3)c2)C1 (configuration not stated)		15.8 µM (active)
CC[C@H]1CN(C(=O)c2ccc(F)cc2)CC[C@H]1CC(=O)Nc1ccccc1	13.4% [at 172 µM]	
COc1ccc(CCC(=O)N2CCC(c3n[nH]c(=O)n3-c3ccc(C)cc3)CC2)cc1	8.18%	

Compound	activity change, negative = inhibition	Potency
CN1c2cc(C(=O)Nc3ccc(F)cc3)ccc2C(=O)N2CCCCC21 (configuration not stated)		25.1 µM (active)
COCCNC(=O)[C@@H]1C[C@H](Oc2cccnc2)CN1C(=O)c1ccc(OC)nc1OC	-9.84%	
COC(=O)c1ccccc1NC(=O)Cn1nc2n(c1=O)CCCCC2	-2.82%	
CC[C@H]1CN(C(=O)Nc2ccccc2)CC[C@H]1CC(=O)Nc1ccccc1	-7.47% [at 172 µM]	
O=C(Nc1ccc([C@@H](O)[C@H]2COCC(=O)N2Cc2ccccc2F)cc1)C1CCCCC1	6.26%	
O=C(c1ccccc1-n1cccn1)N1CCN(Cc2ccccc2CO)CC1	6.18%	
COc1ccc(F)cc1CN1CCCC(CO)(CC2CC2)C1 (configuration not stated)	-8.73%	
Cc1ccc(CS(=O)(=O)N2CCC(C3CCNC3)CC2)cc1C (configuration not stated)	-6.1%	
O=C(c1ccc2nc(-c3ccc(F)cc3)cn2c1)N1CCSCC1	-29.8%	
CC(=O)NC1(C)CCN(Cc2cccc(-c3ccc(C(=O)c4ccccc4)cc3)c2)C1 (configuration not stated)		39.8 µM (active)
Cc1ccc(C2Cn3nnc(C(=O)N4CCC(C(=O)NCCc5ccccc5)CC4)c3CO2)cc1 (configuration not stated)		12.6 µM (active)
COCCn1c(=O)n([C@H]2CCCN(C(=O)c3cc4ccccc4[nH]3)C2)c2ncccc21	8.11%	
Cc1cccc(-c2cc(C3CCN(S(=O)(=O)c4cccc(C#N)c4)CC3)[nH]n2)c1	7.84%	
CC(C)Cn1cncc1CNC(=O)c1ccc2nc(-c3ccc(F)cc3)cn2c1		35.5 µM (active)
COc1ccc(C(=O)NCCC2CCN(C(=O)Nc3ccc(F)cc3F)CC2)cc1OC	-1.92%	
CN(C)Cc1cn2c(=O)n(C)cc(-c3cccc(OCc4ccccc4)c3)c2n1	-15.5% [at 172 µM]	
c1c[nH]c(CNC[C@H]2Cn3ccnc3CO2)n1	-3.28% [at 230 µM]	
C[C@@H](NC(=O)C1=C[C@@H](NC(=O)CC2(CC(=O)O)CCCC2)[C@@H](O)[C@H](O)C1)C(N)=O	0.91% [at 172 µM]	
Cc1cc(C(=O)N2CC[C@H](NC(=O)c3cnccn3)C[C@H]2C(=O)N[C@H](Cc2ccccc2)C(N)=O)n(C)n1	0.378%	
CC(C)CN1CCN(C(=O)c2cc3c(s2)CCN(C(=O)c2ccc(Cl)cc2)C3)CC1	-6.31%	
Cc1ccc(C(=O)N2CCC(CCC(=O)N3CCc4ccccc4C3)CC2)cc1		22.4 µM (active)
N#Cc1cc2c(nc1N1CCN(C3CCCC3)C(CCO)C1)CCCC2 (configuration not stated)	3.08%	
COc1ccc(CN2C(=O)CO[C@H](c3ccc(NC(=O)c4ccccc4OC)cc3)[C@H]2CO)cc1	-6.83%	
